Rows were chosen to be rich in hits. Some 3.2% of all compounds tested hit in one or more screens of this group.
Tau fibril ThT: tau fibrillization inhibition (ThT binding). P10636. recombinant tau K18 P301L, heparin-induced fibrillization, ThT fluorescence. Potency, µM (series often up to 57.4 µM), inactives show top-dose activity, negative = inhibition, actives largely listed as inhibitors. 270,000 tested, 2.1% active; note: nearly all actives have a fitted effect of over 55% in size
Target sequence (P10636 561-689 P618L limits assumed): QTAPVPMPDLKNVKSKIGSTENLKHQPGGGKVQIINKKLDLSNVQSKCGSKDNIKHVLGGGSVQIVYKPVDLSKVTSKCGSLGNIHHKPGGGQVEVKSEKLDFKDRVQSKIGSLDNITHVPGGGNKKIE
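K18 P301L tau (15 uM + 0.24 uM Alexa 594-tagged), heparin 20 uM, NaOAc pH 7, 6 h 37 C; ThT 30 uM, 1 h RT, ex 450/em 510 nm.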
Tau fibril FP: inhibitors of human tau fibril formation; K18 P301L tau heparin fibrillization, Alexa594 FP, 6 h; Potency, µM (highest dose often 57.7 µM), for the others: top-dose activity, negative = inhibition, actives largely listed as inhibitors; 280,000 tested, 0.39% active; AID 1468; note: nearly all actives have a fitted effect of over 55% in size
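Read-out: fluorescence polarization of Alexa 594-labeled tau (0.24 uM), 555 nm excitation, 632 nm emission. Mixtures held 15 uM unlabeled K18 P301L, compound and 20 uM heparin, pH 7 acetate buffer, incubated 6 hr at 37 C.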
TR SRC2 fluor cs: Texas Red fluorescence interference in TRb-SRC2 counter-screen; TRb/SRC2 Texas Red total fluorescence interference; Potency, µM (doses to about 106 µM), without a hit: top-dose fluorescence change, negative = quenching; 280,000 tested, 0.29% active; active = well fitted curve in either direction with a large enough effect; inconclusive = small, poorly fitted or top-dose-only effect
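Flags fluorescent or light-absorbing compounds by total fluorescence, S + 2P, at 555 nm excitation and 632 nm emission. Mixture: 20 nM Texas Red SRC2 peptide, 0.6 uM human TRb LBD, 1 uM T3, 5% DMSO; compound exposure 5 h at ambient temperature.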
RGS12 GoLoco inh: blocks human Gai1 binding to RGS12 GoLoco peptide, red readout; P63096; Gai1:RGS12 GoLoco peptide FP, rhodamine, 10 min; Potency, µM (doses to about 61.6 µM), for the others: top-dose activity, negative = inhibition, most hits filed as inhibitors; 230,000 tested, 0.44% active; AID 880; active = well fitted inhibition curve with a large enough effect, not every such curve was filed as active; inactive = no such curve, though single readings can be large or run the other way; note: nearly all actives have a fitted effect of over 30% in size
TRb SRC2 PPI: disrupts binding of human TR beta to SRC2 | TRbeta-SRC2 peptide binding, fluorescence polarization; receptor liganded with 1 µM T3 | Potency, µM (titrated, usually from 106 µM), inactives show top-dose activity change, negative = inhibition, usual class: inhibitors | 280,000 tested, 0.065% active;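 note: plate controls were bound peptide for no effect and peptide without receptor for full effect; nearly all actives have a fitted effect of over 50% in size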
Target sequence (P10828 whole entry, looked up): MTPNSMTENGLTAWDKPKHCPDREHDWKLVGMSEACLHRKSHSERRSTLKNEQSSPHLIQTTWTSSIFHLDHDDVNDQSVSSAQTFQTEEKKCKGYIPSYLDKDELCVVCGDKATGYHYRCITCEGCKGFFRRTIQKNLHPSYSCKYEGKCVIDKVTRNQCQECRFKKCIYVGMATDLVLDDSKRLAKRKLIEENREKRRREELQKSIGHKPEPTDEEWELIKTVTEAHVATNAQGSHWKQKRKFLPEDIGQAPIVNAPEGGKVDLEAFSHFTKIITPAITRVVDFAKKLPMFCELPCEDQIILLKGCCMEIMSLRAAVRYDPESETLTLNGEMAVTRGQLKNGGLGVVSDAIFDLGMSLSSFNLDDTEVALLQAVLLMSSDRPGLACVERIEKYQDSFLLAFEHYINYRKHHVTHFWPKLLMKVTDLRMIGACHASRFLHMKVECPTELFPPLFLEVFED
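Binding of a 20-amino-acid Texas Red SRC2 peptide (20 nM) to TRb ligand-binding domain (0.6 uM) with agonist T3 at 1 uM was followed by fluorescence polarization after a 5 hr room-temperature incubation.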
Tau fluor cs: counter-screen for tau fibril formation inhibitors; tau K18 P301L Alexa594 fluorescence, heparin fibrillization; Potency, µM (doses to about 57.7 µM), for the others: top-dose activity change, negative = decrease; 280,000 tested, 0.93% active; note: nearly all actives have a fitted effect of over 55% in size
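Human tau K18 P301L (15 uM unlabeled, 0.24 uM Alexa 594-labeled) in 100 mM sodium acetate pH 7 with 20 uM heparin, 6 hr at 37 C. ThT 30 uM added, 1 hr ambient; Alexa 594 FP and total fluorescence read at 555/632 nm.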
The depositor's hits bear a star; ? = inconclusive; / = no result given; [ ] = remark or other dose. Unless noted, calls come from the whole dose curve; as a rule, active = well fitted curve in the direction sought with a large enough effect; inconclusive = small, poorly fitted or top-dose-only effect, or another doubt; inactive = no such curve, though single readings can be large; an effect the other way counts as inactive or inconclusive. Unless noted, % is set by controls: 0 for no effect and ±100 for the full control effect; potency is the fitted concentration of half-maximal effect.

SMILES | Tau fibril ThT | Tau fibril FP | TR SRC2 fluor cs | RGS12 GoLoco inh | TRb SRC2 PPI | Tau fluor cs
COc1ccc(NC2=Nc3cccc4cccc2c34)cc1OC | 13µM* | 3% | -4% | 12% | -10% | ?
Cc1cc(N/N=C/c2ccc(Cl)cc2Cl)nc(NCc2ccccc2)n1 | ? | -11% | 1% | -16% | 4% | -29%
CC(C)N=c1scc(-c2cccs2)n1/N=C/c1ccc(O)c(O)c1O | 16µM* | ? | 0% | 9% | 4% | 20µM*[quencher]
CC[C@H](C)[C@H](NC(=O)[C@H](N)Cc1ccc(O)cc1)C(=O)N[C@@H](CC(N)=O)C(=O)N[C@@H](CC(C)C)C(=O)N[C@H](C(=O)N[C@@H](C(=O)N[C@@H](CCCN=C(N)N)C(=O)N[C@@H](CCC(N)=O)C(=O)N[C@@H](CCCN=C(N)N)C(=O)N[C@H](Cc1ccc(O)cc1)C(N)=O)[C@@H](C)O)[C@@H](C)CC | / | / | -1% | / | -1% | /
Brc1ccc2[nH]c3c(N4CCc5ccccc5C4)ncnc3c2c1 | -16% | 10% | 1% | 57% | 12% | 11µM*[quencher]
CCOC(=O)C(NC(C)=O)(N1CCc2ccccc2C1)C(F)(F)F (configuration not stated) | 25µM* | ? | 0% | -1% | 0% | -15%
COC(=O)c1c(Cl)c2n3ccccc3c(C)c(-c3ccccc3)c-2c1C(=O)OC | 7.9µM* | ? | 9% | 14µM* | -9% | ?
O=C(O)/C=C\c1ccc(O)c(O)c1 | / | / | -5%[53 µM] | -35%[21.6 µM] | 1%[53 µM] | /
CC(=O)Nc1ccc2nc3c(=O)[nH]c(=O)[nH]c3nc2c1 | ? | ? | -6% | / | 4% | ?
CCCCCCN1C=C/C(=C\C=C(C#N)C#N)c2ccccc21 | ? | -19% | 45µM*[fluorescent] | 240% | 40µM* | -10%
N#C/C(=C\c1ccc(O)c(O)c1)C(=O)OCCc1cccs1 | 14µM* | 13% | -4% | 0% | 7% | 18µM*[quencher]
CCN(CC)S(=O)(=O)c1nnc(NC(=O)COc2ccc(C)cc2)s1 | ? | -6% | -29% | / | 3% | -26%
CCCn1c(C)nc2c(NCC(C)(C)CN(C)C)nc(C)nc21 | -3% | -14% | 0% | 7% | -2% | -7%
CC(C[N+](C)(C)C)OC(=O)C1(c2ccccc2)CCCC1 (configuration not stated) | -9% | -2% | -1% | -22% | 4% | -2%
C[C@H]1CC(C)(C)C[C@@](OCCN2CCCCC2)(c2ccccc2)C1 | / | / | / | -1%[14.2 µM] | / | /
COc1ccc(N(C)C(=O)c2cc(S(=O)(=O)N3CCc4ccccc43)cn2C)c(OC)c1 | -14% | 13% | 0.016µM*[quencher] | / | -20% | ?
N=C1C=CC=C2C1=NC1(CCCCC1)N2O | 25µM* | ? | -6% | -6% | 10% | -26%
CN1CCN(c2cc(N3CCc4ccccc4C3)c(F)cc2[N+](=O)[O-])CC1 | 13µM* | -1% | -2% | 3% | -3% | -27%
COC(=O)c1c(C)oc2ccc(N(C(=O)Oc3ccccc3)S(=O)(=O)c3ccc(C(C)(C)C)cc3)cc12 | -4% | -13% | -8% | / | -3% | -10%
Cc1cc(/C=C2\SC(=S)N(C)C2=O)c(C)n1-c1cccc(O)c1 | 7.9µM* | -11% | -2% | 69% | -2% | 10µM*[quencher]
COc1ccc(/C=C/C(=O)c2ccc(O)cc2O)cc1OC | 7.1µM* | -14% | 0% | 1% | -3% | -18%
Oc1cc2c(cc1O)C1c3ccc(O)c(O)c3OCC1(O)C2 (configuration not stated) | 4µM* | 25µM* | -4% | 7.9µM* | 1% | ?
COc1ccc(CNc2oc(COc3ccc(Cl)cc3)nc2C#N)cc1 | -16% | 2% | -1% | 5% | -2% | ?
CC[C@H](C)[C@H](NC(=O)[C@H](Cc1ccc(O)cc1)NC(=O)[C@H](Cc1cnc[nH]1)NC(=O)[C@H](CCCNC(=N)N)NC(=O)[C@H](CC(C)C)NC(=O)[C@H](C)NC(=O)[C@@H](N)CO)C(=O)N[C@@H](CC(N)=O)C(=O)N[C@@H](CC(C)C)C(=O)N[C@H](C(=O)N[C@H](C(=O)N[C@@H](CCCNC(=N)N)C(=O)N[C@@H](CCC(N)=O)C(=O)N[C@@H](CCCNC(=N)N)C(=O)N[C@@H](Cc1ccc(O)cc1)C(N)=O)[C@@H](C)O)[C@@H](C)CC | / | / | -2% | / | -7% | /
Cc1ccc(Cn2c(C)c3cnn(CC(=O)O)c(=O)c3c2C)cc1 | 4% | -3% | -2% | / | 2% | 0%
SMILES | Tau fibril ThT | Tau fibril FP | TR SRC2 fluor cs | RGS12 GoLoco inh | TRb SRC2 PPI | Tau fluor cs
O=C(O)c1ccccc1C1=Nc2ccc(O)cc2Oc2cc(O)ccc21 | -5% | -3% | 0% | 25µM* | -13% | 6%
Cn1c(=O)c2c(nc(N/N=C/c3cccnc3)n2Cc2ccccc2)n(C)c1=O | -16% | -5% | -3% | 5% | 1% | -24%
NC(=S)n1[nH]c(-c2ccc([N+](=O)[O-])cc2)c(N=Nc2ccccc2[N+](=O)[O-])c1=O | ? | -1% | -2% | 4% | -5% | -26%
Cc1ccc(-c2c(CN3CCN(c4cccc(C(F)(F)F)c4)CC3)csc2C)cc1 | 1% | -6% | -3% | / | -5% | -11%
COc1c(OC(C)=O)ccc(/C=C/c2ccc3ccccc3n2)c1[N+](=O)[O-] | 10µM* | ? | -11% | 1% | 0% | 16µM*[quencher]
O=C1C2=C(Nc3ccccc3SC2c2ccc(C(F)(F)F)cc2)c2ccccc21 (configuration not stated) | ? | 10µM* | 0% | / | -1% | 2.8µM*[quencher]
O=C(Nc1ccc([N+](=O)[O-])cc1)Nc1ccc(OC(F)F)c(Cl)c1 | ? | 10µM* | -1% | -3% | -3% | ?
Cc1ccc(C(=O)n2nc(C)c(S(=O)(=O)N3CCCCCC3)c2C)cc1C | ? | 5% | -2% | / | 2% | -4%
CC(=O)Nc1sc(NC(=O)c2ccccc2)nc1-c1cccs1 | ? | -1% | -4% | -2% | -2% | -12%
Cc1cc(=O)oc2c(CN3CCCCC3)c(O)c(Cl)cc12 | -2% | -5% | -1% | -8% | 5% | 2%
CCN(CC)c1ccc(C(=O)N2CCC(c3c[nH]c4ccccc34)(c3c[nH]c4ccccc34)CC2)cc1 | 4% | 6% | -3% | / | 5% | ?
COc1ccc(NS(=O)(=O)c2ccc3[nH]c4c(c3c2)CCCCCC4)cc1 | 15% | 0% | -1% | / | 1% | 5µM*[quencher]
CCCCN(CCCC)S(=O)(=O)c1ccc(NC(=O)c2ccc([N+](=O)[O-])cc2Cl)cc1 | -3% | ? | 0% | 6% | -1% | ?
Cc1cc(=O)oc2c(CN3CCC(C)CC3)c(O)c(Cl)cc12 | -1% | 5% | 2% | 22µM* | -27% | -4%
